Measured values as given in PubChem BioAssay (NCI).
About 83,000 compounds went through this panel and 20% of them were active in at least one assay; those are over-represented in the sample as a whole.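 Negative percent growth values reflect cell death: -40 means 40% of the cells present at the start died, and -100 means all died.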 Active and inactive are the calls of the source. The calls were made as follows: active = growth percent below 10; inactive = the rest.

Experiments:
Assay in all cases: NCI-60 one-dose screen, 48 h (100 = growth as untreated, 0 = no growth, -100 = all killed)
Conditions in all cases: 10 µM unless noted
[1] = tested on: NCI-H23 lung
[2] = tested on: NCI-H226 lung
[3] = tested on: NCI-H322M lung
[4] = tested on: HOP-62 NSCLC
[5] = tested on: NCI-H460 lung
[6] = tested on: HOP-92 NSCLC
[7] = tested on: 786-0 renal
[8] = tested on: COLO 205 colon
[9] = tested on: DU-145 prostate
[10] = tested on: K-562 leukemia
[11] = tested on: MALME-3M melanoma
[12] = tested on: MDA-MB-231 breast
[13] = tested on: RXF 393 renal
[14] = tested on: SF-268 CNS
[15] = tested on: SF-295 CNS
[16] = tested on: SF-539 CNS
[17] = tested on: M14 melanoma
[18] = tested on: A549/ATCC NSCLC
[19] = tested on: UACC-257 melanoma
[20] = tested on: NCI-H522 lung

Measured: growth

CCS(=O)(=O)Nc1cccc(Nc2c3cccc(C)c3nc3c(C)cccc23)c1OC
inactive: [1] 11.1% | [3] 49.1% | [8] 27.1% | [11] 21.5% | [12] 59.9% | [13] 34.6% | [14] 20.4% | [17] 17.2%
active: [2] -6.89% | [4] 8.84% | [5] 3.23% | [6] -11.8% | [7] -42.1% | [9] 2.74% | [10] 8.19% | [15] -7.84% | [16] -41.3%

ClC1=NC(Cl)C(Cl)=N/C1=N\c1ncn[nH]1 (centres undefined)
inactive: [1] 62.8% | [2] 106% | [3] 89.2% | [4] 39.3% | [5] 73.3% | [7] 81.2% | [12] 72.7% | [14] 33.8% | [15] 101% | [16] 67.5% | [17] 39.2%
active: [6] -60% | [9] -78.9% | [10] -48% | [11] -64.3% | [13] -64.6%

COc1ccc(-n2nc(C(=O)Nc3ccc(F)cc3)nc2-c2cc(OC)c(OC)c(OC)c2)cc1
inactive: [1] 92.7% | [2] 79.3% | [3] 78.5% | [4] 87.8% | [5] 98.4% | [6] 91.2% | [7] 83.6% | [8] 102% | [9] 111% | [10] 83.7% | [11] 96.2% | [12] 93.9% | [14] 102% | [16] 88.3% | [17] 110%

COC(=O)[C@@H](Cc1c[nH]c2ccccc12)NC(=O)/C=C/c1ccccc1
inactive: [1] 39.4% | [2] 60.2% | [3] 33.8% | [4] 19% | [6] 54.6% | [7] 28.8% | [8] 97.3% | [9] 12% | [10] 15.9% | [11] 35.1% | [12] 37.7% | [14] 42.9%
active: [5] 9.94% | [13] -25.6% | [15] -1.2% | [16] -66.8% | [17] -37.5%

CC(=O)C1CCC2C3CC(C)=C4CC(O)CCC4(C)C3CCC12C (centres undefined)
inactive: [1] 99.5% | [2] 93.4% | [3] 103% | [4] 124% | [5] 109% | [6] 102% | [18] 99.6% | [7] 94.3% | [9] 119% | [10] 86.1% | [12] 101% | [13] 111% | [14] 102% | [15] 113% | [16] 90.7% | [19] 117% | [17] 98.1%

O=C(O)C(CCc1ccccc1)NCc1ccccc1 (centres undefined)
inactive: [1] 94.9% | [2] 106% | [3] 103% | [4] 93.3% | [5] 116% | [20] 87% | [18] 99.7% | [7] 100% | [8] 97.3% | [9] 95.7% | [10] 113% | [11] 89.8% | [12] 91.4% | [13] 128% | [14] 98.4% | [15] 103% | [16] 89.8% | [19] 99.4% | [17] 79.6%

C[N+](C)(C)CCCCCCCCCC[N+](C)(C)C
inactive: [1] 88.7% | [2] 95.6% | [3] 118% | [4] 96.2% | [5] 98.2% | [6] 103% | [18] 103% | [7] 109% | [11] 93% | [12] 83.6% | [13] 101% | [14] 98.2% | [15] 113% | [16] 119% | [19] 107% | [17] 97.1%

CCCCCCCCCCCCCC
inactive: [1] 92.5% | [2] 106% | [3] 105% | [4] 98.2% | [5] 108% | [6] 91.3% | [7] 99.4% | [8] 108% | [9] 135% | [10] 113% | [11] 113% | [13] 112% | [14] 120% | [15] 99.2% | [16] 109% | [17] 115%

COc1cc2c(cc1OC)-c1cc(OC)c(OC)cc1C(CN(C)C)C2 (centres undefined)
inactive: [1] 51.8% [100 µM] | [2] 18.4% [100 µM] | [3] 38.9% [100 µM] | [5] 67.7% [100 µM] | [6] 21.4% [100 µM] | [7] 16.9% [100 µM] | [8] 100% [100 µM] | [9] 45.3% [100 µM] | [10] 77.6% [100 µM] | [11] 44.1% [100 µM] | [12] 39.7% [100 µM] | [13] 41.6% [100 µM] | [14] 39% [100 µM] | [17] 69.5% [100 µM]
active: [4] -57.2% [100 µM] | [15] 4.33% [100 µM]
